The entries come from a sample that favours hits as a whole.
DAT uptake mod – changed hDAT dopamine uptake under cocaine IC80, either direction, primary screen, cocaine antagonist project, cell-based, LLC-PK1 hDAT, [14C]-dopamine uptake, MLSMR | Sodium-dependent dopamine transporter (Homo sapiens), Q01959 | LLC-PK1 hDAT cells, [14C]-dopamine uptake with cocaine IC80; actives deviate in either direction | B-score at 10 µM | 110,000 compounds, 1.3% hits;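 active = Z score or B-score, a plate-position-corrected score, falls beyond the plate's 99.7% confidence bounds, in either direction; inactive = both scores lie inside the 99.7% bounds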;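 also: scored against the spread of the other compound wells on the same plate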
Mac1 fbg inh – inhibitors of CD11b/CD18 adhesion to fibrinogen, primary screen, K562 cells, luminescence; 93,000 compounds, 0.54% hits; inhibition, % at 10 µM; ATPlite luminescence; Mn2+ added to activate the integrin; AID 1497, 2009;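 active = primary inhibition of 50% or more at 10 µM, then 40% or more on retest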
Pyk2 oligo antag – antagonists of Pyk2 self-association, primary screen, Q293 cells, FERM NanoBiT luminescence, HTS; Protein-tyrosine kinase 2-beta (Homo sapiens), Q14289; stronger effect = lower value; z-score (the deposit names both 25 µM and 10 µM); 99,000 compounds, 0.83% hits;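 active = Z-score of -3 or lower, scaled per plate to the spread of control and sample wells; inactive = z-score above -3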;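 also: negative z-score means lost luminescence so less FERM oligomerization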
Target sequence (Q14289 whole entry, looked up): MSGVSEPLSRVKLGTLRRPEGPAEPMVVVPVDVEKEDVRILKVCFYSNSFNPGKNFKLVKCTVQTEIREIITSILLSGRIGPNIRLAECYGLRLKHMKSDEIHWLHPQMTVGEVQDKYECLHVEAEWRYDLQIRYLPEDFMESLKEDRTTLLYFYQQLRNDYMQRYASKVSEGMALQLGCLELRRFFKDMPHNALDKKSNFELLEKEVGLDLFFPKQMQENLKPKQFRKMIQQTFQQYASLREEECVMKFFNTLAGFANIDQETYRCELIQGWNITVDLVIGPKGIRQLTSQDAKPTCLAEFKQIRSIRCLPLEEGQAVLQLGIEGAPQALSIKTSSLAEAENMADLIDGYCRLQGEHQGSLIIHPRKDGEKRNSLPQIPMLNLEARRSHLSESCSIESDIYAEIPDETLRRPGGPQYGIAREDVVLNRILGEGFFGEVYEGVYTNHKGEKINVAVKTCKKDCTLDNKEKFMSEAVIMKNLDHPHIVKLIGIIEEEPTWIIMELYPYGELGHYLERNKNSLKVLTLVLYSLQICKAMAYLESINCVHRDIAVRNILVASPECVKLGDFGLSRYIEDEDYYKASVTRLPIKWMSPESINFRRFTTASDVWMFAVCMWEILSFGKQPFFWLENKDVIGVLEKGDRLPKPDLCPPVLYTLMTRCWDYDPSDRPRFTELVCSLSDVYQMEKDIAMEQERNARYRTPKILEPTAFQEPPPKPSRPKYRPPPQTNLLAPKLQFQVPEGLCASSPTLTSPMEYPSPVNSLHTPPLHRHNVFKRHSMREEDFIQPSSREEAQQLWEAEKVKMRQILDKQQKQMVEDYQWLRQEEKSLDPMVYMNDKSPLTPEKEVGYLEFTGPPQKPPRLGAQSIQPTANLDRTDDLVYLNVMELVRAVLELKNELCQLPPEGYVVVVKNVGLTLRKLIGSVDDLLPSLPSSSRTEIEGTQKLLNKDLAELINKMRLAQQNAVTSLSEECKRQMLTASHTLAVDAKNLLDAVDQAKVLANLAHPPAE
FAK inh – FAK kinase inhibitors, primary screen, biochemical; biochemical FAK kinase activity assay; inhibition, %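 (tested at 7 µM)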; 97,000 compounds, 0.84% hits; in the data active = inhibition above about 19%;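 also: 0% = DMSO and 100% = reference compound high control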
CD11b adhes enh – enhancers of CD11b/CD18 adhesion to fibrinogen, primary screen, K562 cells, luminescence | Integrin beta-2 (Homo sapiens) + Integrin alpha-M (Homo sapiens), P05107+P11215 | ATPlite luminescence | activation, % at 10 µM | 93,000 compounds, 0.07% hits;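 active = 10 µM primary screen giving 50% or more activity, confirmed by 40% or more on retest at that dose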
D1 mod – D1 CRE-luciferase signal change, two-sided – cell-based, HEK293 D1, dopamine EC30, D1 allosteric modulator project, primary screen; 58,000 compounds, 5.9% hits; dopamine EC30 potentiation; actives deviate in either direction; B-score at 10 µM; D(1A) dopamine receptor (Homo sapiens), P21728;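 active = luminescence count or its row- and column-corrected plate score outside the 99.7% band of the plate's sample wells, on either side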
An asterisk follows results filed as active; . = no result shown.

SMILES | DAT uptake mod | Mac1 fbg inh | Pyk2 oligo antag | FAK inh | CD11b adhes enh | D1 mod
CCCCCn1c(N2CCN(Cc3ccccc3)CC2)nc2c1c(=O)[nH]c(=O)n2C | 2.96* | -9.9 | 0.15 | -0.1 | 3.8 | 1.53
COc1cccc2c1C(=O)O/C2=C/c1ccc2c(c1)OCO2 | -0.548 | 52.5* | 2.37 | 8.2 | -0.2 | .
Cc1nnc2n(C3CCCCC3)c(=O)c3c4c(sc3n12)COC(C)(C)C4 | 2.9 | -15.3 | -1.57 | 4.1 | -0.7 | .
Cc1cc(C)c(NC(=O)CN2CCN3CCCC3C2)c(C)c1 (configuration not stated) | -0.101 | 4.0 | 1.07 | 0.9 | 2.7 | -0.231
Cc1ccccc1OCCSCc1nc2ccccc2[nH]1 | . | 54.2 | . | . | -1.7 | .
COc1ccc(Nc2nc(N)nc(CN3CCC(Cc4ccccc4)CC3)n2)cc1 | 0.215 | -4.1 | . | . | 2.6 | -3*
COc1ccccc1C(c1nnnn1Cc1ccccc1)N1CCN(C2CCCC2)CC1 (configuration not stated) | -0.0676 | . | -0.74 | -0.5 | . | .
c1csc(-c2nc3ccccc3[nH]2)c1 | -0.0181 | . | -0.08 | 0.8 | . | -0.661
COC(=O)Nc1ccc(S(=O)(=O)N(C)C)cc1 | -2.81* | -4.5 | 1.19 | -1.5 | -6.8 | -0.0277
CCOC(=O)CSc1nnc2n(Cc3ccccc3)c(=O)c3c4c(sc3n12)CCC4 | -1.48* | 5.7 | 0.53 | 4.0 | 5.9 | .
Cc1[nH]nc(SCC(=O)NCc2ccc(F)cc2)c1[N+](=O)[O-] | . | . | 2.12 | . | . | .
COc1ccc(/C=N/OCC(=O)N2CC3(C)CC2CC(C)(C)C3)cc1OC (configuration not stated) | 2.78* | 6.2 | 0.01 | 0.3 | -1.6 | .
COc1ccc(NC(=O)c2cc3ccccn3n2)cc1 | 1.67 | 0.0 | . | -1.6 | 0.9 | -4.74*
Cc1ccc(Nc2nnc(SCC(=O)Nc3ccc(S(=O)(=O)N4CCOCC4)cc3)s2)cc1 | 2.29 | 52.0* | -2.69 | 0.2 | -1.6 | .
COC(=O)CCC(=O)NNC(=O)c1ccc(Cl)cc1Cl | -4.67* | -4.0 | -0.15 | 3.7 | -3.4 | .
Cc1sc2ncnc(N3CCN(CCOc4ccc(Cl)cc4)CC3)c2c1C | -1.12 | 99.4* | 0.44 | -0.9 | -9.2 | .
CC1=C(C(=O)OCc2ccccc2)C(c2ccccc2-c2ccccc2)NC(=O)N1CCCCCC(=O)O (configuration not stated) | 2.77* | . | . | . | . | .
CCOC(=O)c1cccc(C(=O)OCC)n1 | 0.0534 | . | 0.43 | 1.7 | . | 2.7
COc1ccc(C2=NOC(C(=O)NCc3cccs3)C2)cc1OC (configuration not stated) | 0.157 | -16.4 | . | -1.3 | -2.1 | .
CN(C)c1ccc(/C=C/c2ccncc2)cc1 | 0.368 | -26.0 | -0.07 | -0.3 | 1.1 | -0.157
Cc1ccsc1C(=O)N1CC(=O)Nc2ccccc21 | 0.129 | 2.0 | 0.65 | -0.5 | 0.5 | -0.149
Fc1ccc(C2=Nn3c(nnc3-c3n[nH]c4c3CCC4)SC2)cc1 | 1.1 | -10.4 | -1.45 | 5.1 | -0.5 | -3.03*
CCN(CC)C(=O)c1ccc2c3c(cccc13)C(=O)N(CCc1ccc(OC)c(OC)c1)C2=O | . | 5.6 | . | . | 4.9 | .
COc1cccc(Nc2nnc(SCc3cc([N+](=O)[O-])cc4c3OCOC4)s2)c1 | -3.36* | 2.7 | -3.26* | 4.8 | -5.5 | .
Cc1nc(-c2cccc(S(=O)(=O)N3CC(C)CC(C)C3)c2)cs1 (configuration not stated) | 0.382 | 3.8 | -3.04* | -8.2 | 0.3 | .
CC(=O)c1cccc(NC(=O)c2cc3nc(C)cc(C)n3n2)c1 | 0.371 | -4.3 | -0.14 | 0.9 | -0.4 | -0.652
O=C(O)c1ccccc1NS(=O)(=O)c1ccc2c3c(cccc13)C(=O)N2 | -1.29 | -3.4 | -0.37 | . | -5.6 | -1.56

Compound activity as filed in PubChem BioAssay.
